The structures appear in SMILES notation. Hit rate of the full screen: of about 220,000 compounds, about 1,100 (0.5%) were called active.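 The calls were made as follows: active = inhibition above about 30% (limit read from the data); inactive = the rest.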 The sample as a whole holds a higher share of actives than the screen did.

Chain of Neutrophil cytosol factor 1 (Homo sapiens) (P14598 whole entry, looked up): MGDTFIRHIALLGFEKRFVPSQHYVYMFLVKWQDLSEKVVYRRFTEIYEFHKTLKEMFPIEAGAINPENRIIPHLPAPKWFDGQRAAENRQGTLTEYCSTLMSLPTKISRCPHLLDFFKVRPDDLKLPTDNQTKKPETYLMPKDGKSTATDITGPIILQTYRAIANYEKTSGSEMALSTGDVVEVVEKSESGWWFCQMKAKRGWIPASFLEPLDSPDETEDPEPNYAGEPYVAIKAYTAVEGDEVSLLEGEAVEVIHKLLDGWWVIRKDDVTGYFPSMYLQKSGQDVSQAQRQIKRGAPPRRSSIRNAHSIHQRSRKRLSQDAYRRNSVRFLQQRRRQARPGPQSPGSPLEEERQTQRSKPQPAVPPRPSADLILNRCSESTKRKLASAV

The assay addresses Neutrophil cytosol factor 1 (Homo sapiens) (UniProt P14598). The assay can be described thus: p47phox/p22phox peptide binding inhibitors, primary screen, biochemical, uHTS, NADPH oxidase regulatory subunit (AID 1274).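 Also: 0% = p47phox with labelled peptide and 100% = labelled peptide alone.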 The following applies: fluorescence polarization, 2 h, at 24.7 µM, active compounds read high.
As to `CC1=CC(C)(C)NC(=S)N1NC(=O)c1ccccc1Cl`, the inhibition is -1.05% (inactive).
The value for `NC(=O)N1CCc2ccccc21` was 3.78% (inactive).
The result for `Cc1ccccc1Nc1scc(-c2ccc(Br)cc2)[n+]1-c1ccccc1C` reads -1.63% (inactive); that for `CC(C)N(C(=O)Cn1cc(SCC(=O)N2CCCC2)c2ccccc21)C(C)C`, -1.84% (inactive); that for `Cc1nc2nc(SCC(=O)NCc3ccco3)nn2c(C)c1Cc1ccccc1`, 39.5% (active).
The value for `NC(N)=N/N=C/c1ccc(Cl)c([N+](=O)[O-])c1` was 3.52% (inactive); that for `CCOC(=O)c1cnc2[nH]c3ccccc3n2c1=O` was 0.2% (inactive); that for `COc1ccc(Nc2nc(N)nc(CSC(=S)N3CCC(C)CC3)n2)cc1` was -5.99% (inactive).
On to `Cc1ccc(-c2cc(C(=O)NCc3cn(C)nc3C)c3cc(Br)ccc3n2)cc1`, for which the inhibition is 31.9% (active).
The result for `O=C1CC(c2ccccc2)=NN1c1ccc([N+](=O)[O-])cc1` reads -0.56% (inactive).
With `Cn1c(C(=O)O)ccc1S(=O)(=O)N(Cc1ccccc1)Cc1ccccc1`, the inhibition was 0.4% (inactive).
With `COc1ccccc1C(=O)NN1C(=O)C2C3C=CC(O3)C2C1=O` (stereo not given), the inhibition was -8.76% (inactive).
In the case of `CC1=C(C)C(=O)OC(C(C)C2CCC3C4CC=C5CC(OC6OC(COC7OC(CO)C(O)C(O)C7O)C(O)C(O)C6O)CC(O)C5(C)C4CCC23C)C1` (stereo not given), the inhibition is -3.03% (inactive).
The value for `O=C(c1cccc(C(=O)N2CCc3ccccc32)n1)N1CCc2ccccc21` was 45.6% (active); that for `COCCN1C=C2C(=O)C(C)(OC(=O)C3CCCC3)C(=O)C=C2C=C1c1ccsc1` (stereo not given) was 0.87% (inactive); that for `O=c1[nH]c2cccnc2n1-c1ccc([N+](=O)[O-])cc1` was 3.76% (inactive).
The value for `CC(C)OCCCNc1nc2c(c(=O)n(Cc3ccccc3F)c(=O)n2C)n1C` was -4.4% (inactive).
The result for `CCOc1cc(NC(=O)c2ccco2)c(OCC)cc1NC(=O)COc1ccccc1` reads 35.5% (active); that for `CCOc1cc(NC(=S)NCc2ccco2)c(OCC)cc1NC(=O)c1ccco1`, 4.63% (inactive).
`COc1ccc2oc(N)c(C=O)c(=O)c2c1`: the inhibition is -6.85% (inactive).
The result for `CC(C)NC(=S)N1CCN(C(c2ccccc2)c2ccccc2)CC1` reads -3.69% (inactive); that for `Cc1ccc(SCC(=O)c2cc(C)c(OC(=S)N(C)C)c(C)c2)cc1`, -4.09% (inactive); that for `COc1ccccc1-n1ccnc1SCC(=O)NC(C)(C)C`, 130% (active).
The result for `CN(C)c1nc(=Nc2cccc(Cl)c2)ss1` reads -21.8% (inactive); that for `CC(=O)c1c(C)[nH]c(C(=O)Nc2cc(S(=O)(=O)N(C)C)ccc2C)c1C`, -11.1% (inactive).
For the compound `CC(=O)Oc1ccccc1C(=O)Nc1ncc([N+](=O)[O-])s1`, the inhibition is -3.91% (inactive).
On to `COc1ccc(-c2noc(-c3cccc(OC)c3OC)n2)cc1OC`, for which the inhibition was -9.37% (inactive).
The value for `COc1ccc(NC(=O)c2ccccc2CC[N+](=O)[O-])cc1` was -4.4% (inactive).
The result for `CC(C)CNC(=O)COC(=O)c1ccccc1OCC(=O)Nc1ccc(Br)cc1` reads 0.42% (inactive); that for `CCOc1ccc(C(=O)NCCCN2CCCC2=O)cc1`, -1.06% (inactive).
With `O=C(CN1C(=O)/C(=C\c2ccc(C(F)(F)F)cc2)Sc2ccccc21)NCc1ccco1`, the inhibition was -2.69% (inactive).
As for `CCOC(=O)C1CCN(C(=O)c2oc3ccc(S(=O)(=O)N4CCCCCC4)cc3c2C)CC1`, the inhibition is -9.11% (inactive).
The value for `CC(=O)Nc1cccc(Oc2cc(C#N)c(C#N)cc2N2CCOCC2)c1` was -5.37% (inactive).
The value for `O=C(Nc1ccccc1N1CCOCC1)c1csc2c1CCCC2` was -2.28% (inactive); that for `CC(CNS(=O)(=O)c1ccc(Br)cc1)CN(C)C` (stereo not given) was 92% (active).
The value for `C=CCC1(C#N)C(=S)NC(C)=C(C(=O)OCC)C1c1ccccc1` (stereo not given) was -0.89% (inactive); that for `O=c1ccnc(Nc2ccc(Cl)cc2)[nH]1` was -15.2% (inactive).
In the case of `Nc1nnn(CC(=O)N/N=C/c2ccc(O)cc2)n1`, the inhibition was -6.45% (inactive).
On to `C=CCN1CC(C)/C(=N\O)CC1C` (stereo not given), for which the inhibition was -0.6% (inactive).
In the case of `CC(C)OCCCNc1ncnc2c1[nH]c1ccc(F)cc12`, the inhibition is -10.6% (inactive).
The result for `O=C(Nc1ccc2c(c1)OCCO2)c1ccoc1` reads -11.2% (inactive); that for `CN1CCC(=NNC(=O)CN(c2cccc(Cl)c2)S(C)(=O)=O)CC1`, 6.83% (inactive).
The result for `COCCCNC(=S)N1CCCC(c2nc3cc(C)c(C)cc3[nH]2)C1` (stereo not given) reads 33.6% (active).
The result for `CC(C)N1CCC(N2CCN(Cc3cccnc3)CC2CCO)CC1` (stereo not given) reads -4.11% (inactive); that for `CC(C)Cc1nn2c(=O)cc(O)nc2s1`, -2.97% (inactive); that for `Cc1ccc(S(=O)(=O)NNC(=S)NC(C)(C)C)cc1`, -8.25% (inactive).
On to `CC(=O)NCCn1c(SCC(=O)Nc2ccc(C)cc2)nc2ccccc2c1=O`, for which the inhibition was 1.49% (inactive).
With `O=C(CSC(=S)N1CCCCC1)c1c(F)cccc1F`, the inhibition was -20.4% (inactive).
Take `CC1=C/C(=N\S(=O)(=O)c2ccccc2)C(C(C)C)=CC1=O`: the inhibition was -6.28% (inactive).
As for `O=C(O)COc1ccc(-c2nccc(-c3cccs3)n2)cc1`, the inhibition is -0.51% (inactive).
Consider `COc1ccc(C)cc1NC(=O)c1ccc(-c2ccc(C(C)=O)cc2)o1`, for which the inhibition was -8.08% (inactive).
The result for `CCOc1ccc(-n2c(O)c(/C=N/Nc3nc(C)cc(C)n3)c3ccccc3c2=O)cc1` reads -10.2% (inactive); that for `CCn1c(SCC(=O)N/N=C/c2ccncc2)nc2ccccc21`, 3.59% (inactive); that for `CC1(C)CC(N2CCN(C(c3ccccc3)c3ccccc3)CC2)=CC(=[N+]2CCCCC2)C1`, 30.8% (active).
As to `COc1ccc(CNC(=O)CCC(=O)Nc2nnc(C(C)C)s2)cc1`, the inhibition was -6.23% (inactive).
For the compound `CCCCN=C1C([N+](=O)[O-])=CC=C2C1=NC1(CCCCC1)N2O`, the inhibition is 103% (active).
The result for `CC1=NN(C(=O)c2ccc(Br)cc2)C(O)(c2ccccc2)C1` (stereo not given) reads 40.2% (active).
Turning to `CN1CCN(S(=O)(=O)c2ccc(NC(=S)NC(=O)C3CC3)cc2)CC1`, the inhibition is 5.87% (inactive).
The result for `Oc1c(C=Nc2cccc3nsnc23)ccc2ccccc12` reads -51.3% (inactive); that for `Cc1ccc(O)c(NC(=S)NC(=O)COc2ccc(Br)cc2)c1`, -10.4% (inactive).
The result for `O=C1CN(C(=O)CN2C(=O)NC3(CCCCC3)C2=O)c2ccccc2N1` reads -8.11% (inactive).
Consider `COc1ccc(N2C(=O)CNC2=S)cc1`, for which the inhibition is 41.5% (active).
Take `Cc1ccc(Cc2c(C)nc3nc(SCC(=O)NCCN4CCOCC4)nn3c2C)cc1`: the inhibition is 2.55% (inactive).
For `COc1ccc(NC(=S)SC)cc1OC`, the inhibition is -0.91% (inactive).
The value for `CC(=O)c1c(N)n(C)c(=O)n(C)c1=O` was -3.86% (inactive); that for `Cc1nc2nc(C)c(CCC(=O)N3CCN(c4ccccc4)CC3)c(C)n2n1` was 37.8% (active); that for `O=[N+]([O-])c1ccc2c(c1)C(O)n1nc(-c3ccccc3)nc1S2` (stereo not given) was -0.84% (inactive).
Regarding `CC1(OC(=O)CCc2ccccc2)C(=O)C=C2C=C(c3ccc(C#N)cc3)N(CCc3ccccn3)C=C2C1=O` (stereo not given), the inhibition was 32.3% (active).
As for `O=C(Nc1ccc2c(c1)OCCO2)c1cnccn1`, the inhibition is 161% (active).
`O=C(Nc1cccc(NC(=O)c2ccco2)c1)c1cnccn1`: the inhibition is -22.1% (inactive).
For `O=C(Nc1ccccc1)N(Cc1cccnc1)Cc1ccco1`, the inhibition was -9.87% (inactive).
The result for `COc1ccccc1CC(=O)Nc1ccc(F)cc1F` reads 6.55% (inactive).
The value for `CC1CC(NC(=O)/C(C#N)=C/c2ccc[nH]2)CC(C)(C)C1` (stereo not given) was -2.3% (inactive); that for `O=[N+]([O-])C(=c1ccc2c(c1)N1C3=C(CCCC3)CC3CCCCC31N=2)[N+](=O)[O-]` (stereo not given) was 32.3% (active).
As to `O=c1[nH]n2c(=O)c3c([nH]c2c1N=Nc1ccccc1)CCC3`, the inhibition was 5.2% (inactive).
The value for `CCN(C(=O)CN1CCN(Cc2ccccc2)CC1)c1c(N)n(Cc2ccccc2)c(=O)[nH]c1=O` was -14.8% (inactive); that for `CCN(CC)CC(=O)c1c[nH]c2ccc(OC)cc12` was 68.2% (active).
The value for `Fc1ccccc1Cn1cnc(NC(=S)NCCc2ccccc2)n1` was 5.03% (inactive); that for `Cc1nnc(NC(=O)CSc2nccn2-c2cccc(C)c2C)s1` was -2.14% (inactive).
`Cc1ccc(S(=O)(=O)N(c2cccc(C)c2)C2CCS(=O)(=O)C2)cc1` (stereo not given): the inhibition is -5.65% (inactive).
The value for `C=CCOc1c(Br)cc(/C=N\n2nnnc2N)cc1OC` was 2.05% (inactive).
The value for `COc1cc(C2C(C(=O)Nc3ccc(F)cc3)=C(C)Nc3nc(CCCO)nn32)cc(OC)c1OC` (stereo not given) was 8.1% (inactive).
The value for `CC(Oc1ccc(-c2ccccc2)c(F)c1)c1ccn(S(=O)(=O)c2cccc3ccccc23)n1` (stereo not given) was 30.5% (active).
On to `CC1Cc2ccccc2N1C(=O)CSc1nc2ccccc2o1` (stereo not given), for which the inhibition was -13.1% (inactive).
The result for `CCOC(=O)CC1C(=O)NCCN1c1nc2c(C)cccn2c(=O)c1/C=C1\SC(=S)N(C(C)CC)C1=O` (stereo not given) reads -73.3% (inactive).
The value for `O=C(NCCc1c[nH]c2ccccc12)C(=O)NCC1CCCO1` (stereo not given) was -9.36% (inactive).
The value for `Cc1ccc(OCC(=O)Nc2ccc(S(=O)(=O)Nc3ccccn3)cc2)cc1` was 5.31% (inactive).
In the case of `COCCn1c(SCC(=O)Nc2cc(OC)ccc2OC)nc2c(c1=O)SC(C)C2` (stereo not given), the inhibition was -1.72% (inactive).
The value for `O=C(Nc1ccc(S(=O)(=O)N2CCOCC2)cc1)c1ccc2ncsc2c1` was -9.71% (inactive).
The result for `Cn1c(SCC(=O)Nc2cccc(O)c2)nnc1-c1ccc(S(=O)(=O)N2CCOCC2)cc1` reads 36.6% (active); that for `Cc1c(C(=O)N(Cc2ccccc2)Cc2cccnc2)cnn1-c1ccc(F)cc1`, -0.45% (inactive); that for `Cn1cnnc1SCC(=O)Nc1ccc(N2CCOCC2)cc1`, 50% (active).
In the case of `Cc1ccc(-c2nn(-c3cccc(F)c3)cc2CNCCc2ccncc2)o1`, the inhibition was -21.2% (inactive).
The result for `COc1cc(OC)cc(-c2nc3ccccc3c(=O)n2NC(=O)c2cccnc2Cl)c1` reads -17.9% (inactive).
The result for `CC(C)(C)C(=O)OCc1nc(-c2ccc(O)c(O)c2)cs1` reads -9.67% (inactive).

These data come from PubChem BioAssay AID1274 (Emory University Molecular Libraries Screening Center, 2008).
